Entries with a potency or affinity are not part of this list. Activity calls are given as the source filed them. How the calls were made is not given here.
Test: HepG2 cell cytotoxicity, dose response, cytotoxicity control, dry powder samples (AID 720568)

| Structure (SMILES) | outcome |
| --- | --- |
| COc1ccc(CSc2nnc(-c3ccccc3)o2)cc1 | inactive |
| c1ccc(CSc2nnc(-c3ccccc3)o2)cc1 | inactive |
